Assay results reported in PubChem BioAssay AID1159580 (chemical genetic matrix, 2015).
Out of some 5,500 compounds screened, about 2,000 (36%) were called active. About 18% were inconclusive and are not listed. Cut-off read from the data, not from the text of the source: active = normalized growth mostly below about 0.91 (no sharp cut-off); inconclusive = no clear call, values can overlap the other calls; inactive = mostly above about 0.92. The list shows a part of the results.

Assay: chemical genetic growth profiling, strain panel (AID 1159580);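 note: tested at 20 µM; growth read once vehicle control cultures reached saturation at 30 °C; 1 = growth at the plate median or of vehicle wells; lower values mean less growth of the strain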
Conditions: S. cerevisiae deletion strains, growth OD

Measured: normalized growth

CC(=O)OC1CC2C(C)(C)CCCC2(C)C2CCC3(C)C(c4ccoc4)OC(=O)C4OC43C12C (stereo not drawn)
inactive: locus YAL013W, strain DEP1, active compounds read low 0.993 | locus YBR021W, strain FUR4, active compounds read low 0.981 | locus YBR229C, strain ROT2, active compounds read low 0.995 | locus YCL029C, strain bik1, active compounds read low 1.02 | locus YDL035C, strain GPR1, active compounds read low 0.975 | locus YDL074C, strain BRE1, active compounds read low 0.988 | locus YDL101C, strain DUN1, active compounds read low 1.02 | locus YDL134C, strain PPH21, active compounds read low 0.987 | locus YDL185W, strain tfp1, active compounds read low 1.03 | locus YDL192W, strain arf1, active compounds read low 1.01 | locus YDR101C, strain arx1, active compounds read low 1.02 | locus YDR150W, strain NUM1, active compounds read low 1 | locus YDR162C, strain NBP2, active compounds read low 0.979 | locus YDR318W, strain mcm21, active compounds read low 1.01 | locus YDR388W, active compounds read low 1.01 | locus YDR502C, strain sam2, active compounds read low 0.999 | locus YEL061C, strain CIN8, active compounds read low 1 | locus YER110C, active compounds read low 1.02 | locus YER155C, strain BEM2, active compounds read low 1 | locus YER167W, strain BCK2, active compounds read low 1 | locus YGL078C, strain dbp3, active compounds read low 1.01 | locus YGL086W, strain mad1, active compounds read low 1 | locus YGL248W, strain PDE1, active compounds read low 1 | locus YGR135W, strain pre9, active compounds read low 1 | locus YGR252W, strain gcn5, active compounds read low 0.914 | locus YHR030C, strain SLT2, active compounds read low 1.01 | locus YHR079C, strain IRE1 (second series), active compounds read low 1.01 | locus YHR094C, strain hxt1, active compounds read low 1.01 | locus YHR129C, strain ARP1, active compounds read low 1 | locus YHR200W, strain rpn10, active compounds read low 1 | locus YIL066C, strain RNR3, active compounds read low 1 | locus YIL073C, strain SPO22, active compounds read low 1.02 | locus YIL125W, strain kgd1, active compounds read low 1.01 | locus YIR030C, strain dcg1, active compounds read low 1.01 | locus YJL095W, strain BCK1, active compounds read low 0.991 | locus YJL134W, strain LCB3, active compounds read low 1.01 | locus YJL168C, strain set2, active compounds read low 1.01 | locus YJL187C, strain SWE1 (second series), active compounds read low 0.999 | locus YJR043C, strain POL32, active compounds read low 0.978 | locus YJR075W, strain HOC1, active compounds read low 0.995 | locus YKL009W, strain mrt4, active compounds read low 1 | locus YKL068W, active compounds read low 1.01 | locus YKL085W, strain MDH1 (second series), active compounds read low 1 | locus YKL085W, strain MDH1, active compounds read low 1 | locus YKL190W, strain CNB1, active compounds read low 1 | locus YKR001C, strain vps1, active compounds read low 0.993 | locus YLR039C, strain RIC1, active compounds read low 1.01 | locus YLR058C, strain SHM2, active compounds read low 1.01 | locus YLR102C, strain apc9, active compounds read low 1.01 | locus YLR262C, strain YPT6, active compounds read low 1.03 | locus YLR268W, strain sec22, active compounds read low 1.01 | locus YLR330W, strain CHS5, active compounds read low 1.01 | locus YLR342W, strain FKS1 (second series), active compounds read low 0.954 | locus YLR371W, strain rom2, active compounds read low 1.02 | locus YLR418C, strain cdc73, active compounds read low 1.01 | locus YML016C, strain PPZ1, active compounds read low 1.01 | locus YML032C, strain rad52, active compounds read low 1.01 | locus YML124C, strain tub3, active compounds read low 1.02 | locus YMR078C, strain ctf18, active compounds read low 1.02 | locus YMR223W, strain ubp8, active compounds read low 1 | locus YMR263W, strain SAP30, active compounds read low 1.01 | locus YMR307W, strain GAS1, active compounds read low 0.854 | locus YNL067W, strain RPL9B, active compounds read low 1.02 | locus YNL153C, strain GIM3, active compounds read low 1 | locus YNL233W, strain BNI4, active compounds read low 0.99 | locus YNL250W, strain rad50, active compounds read low 1.01 | locus YNL271C, strain bni1, active compounds read low 0.998 | locus YNL298W, strain CLA4, active compounds read low 1.01 | locus YNL307C, strain MCK1, active compounds read low 1.01 | locus YNR052C, strain pop2, active compounds read low 1.01 | locus YOL012C, strain htz1 0.802 | locus YOL147C, strain pex11, active compounds read low 1.01 | locus YOR061W, strain CKA2, active compounds read low 1.01 | locus YOR069W, strain VPS5, active compounds read low 1.01 | locus YOR136W, strain idh2, active compounds read low 1.01 | locus YOR144C, strain elg1, active compounds read low 1.01 | locus YOR184W, strain ser1, active compounds read low 1.01 | locus YOR316C, strain cot1, active compounds read low 1.01 | locus YPR119W, strain clb2, active compounds read low 1.01 | locus YPR141C, strain kar3, active compounds read low 1.02 | locus YPR163C, strain tif3, active compounds read low 1.02 | locus YPR167C, strain met16, active compounds read low 1.01 | strain wtn01, active compounds read low 1
